Results published in the supplement of paper PMC13380429.

System: Vero E6 infected with SARS-CoV-2
Experiment: inhibition of SARS-CoV-2 cytopathic effect; higher = more antiviral protection, active = above 15
Conditions: 48 h

Measured: inhibition of SARS-CoV-2 cytopathic effect

CC(C)(C)NC(=O)N[C@H](C(=O)N1C[C@H]2[C@@H]([C@H]1C(=O)NC(CC1CCC1)C(=O)C(N)=O)C2(C)C)C(C)(C)C (stereo not given in full) [Boceprevir]
inactive: 1 nM 0.22% | 8.33 nM 1.1% | 100 nM -0.28% | 833.33 nM -1.99% | 10000 nM -0.53%

O=C(NNc1nc2cc(F)ccc2n2cccc12)c1cnccn1
inactive: 1 nM -2.31% | 8.33 nM 0.82% | 100 nM 0.63% | 833.33 nM 0.71% | 10000 nM -4.33%

CN(C(=O)/C=C/c1ccoc1)[C@@H]1CC[C@@]2(O)[C@H]3Cc4ccc(O)c5c4[C@@]2(CCN3CC2CC2)[C@H]1O5 [nalfurafine]
inactive: 1 nM -5.32% | 8.33 nM -1.02% | 100 nM 0.43% | 833.33 nM -2.31% | 10000 nM -1.57%

NS(=O)(=O)Cc1noc2ccccc12 [zonisamide]
inactive: 1 nM -1.19% | 8.33 nM -3.86% | 100 nM -0.76% | 833.33 nM 0.73% | 10000 nM -2.23%

O=C(Nc1cnccc1Cl)N1CCN(Cc2ccc3c(c2)OC(F)(F)O3)CC1
inactive: 1 nM 1.58% | 8.33 nM -1.35% | 100 nM 1.93% | 833.33 nM 0.76% | 10000 nM 0.7%

COc1ccccc1N1CCN(CCCCNC(=O)c2ccc3ccccc3c2)CC1
inactive: 1 nM -1.05% | 8.33 nM 0.24% | 100 nM 1.14% | 833.33 nM -0.36% | 10000 nM -6.44%

CCCSc1ccc2[nH]c(NC(=O)OC)nc2c1 [albendazole]
inactive: 1 nM 3.38% | 8.33 nM -0.38% | 100 nM -0.24% | 833.33 nM -0.32% | 10000 nM 2.97%
